Compound activity as filed in PubChem BioAssay.
This is a sample that favours compounds with a hit; in the whole collection about 3.1% have one here.
RGS4 inh – Inhibitors of Regulator of G Protein Signaling (RGS) 4: qHTS. Transcreener GDP fluorescence polarization, RGS4-accelerated GTP hydrolysis. 390,000 tested, 0.039% active. Potency, µM (highest dose often 114 µM), without a hit: at the top dose activity change, negative = inhibition, usual class: inhibitors; active means well fitted inhibition curve with a large enough effect; inconclusive means small, poorly fitted or top-dose-only effect; inactive means no such curve, though single readings can be large or run the other way; further: potency means the concentration at half of the fitted maximal effect; on the % scale 0 is the no-effect control and ±100 the full control effect; nearly all actives have a fitted effect of over 75% in size
Target sequence (P49798 whole entry, looked up): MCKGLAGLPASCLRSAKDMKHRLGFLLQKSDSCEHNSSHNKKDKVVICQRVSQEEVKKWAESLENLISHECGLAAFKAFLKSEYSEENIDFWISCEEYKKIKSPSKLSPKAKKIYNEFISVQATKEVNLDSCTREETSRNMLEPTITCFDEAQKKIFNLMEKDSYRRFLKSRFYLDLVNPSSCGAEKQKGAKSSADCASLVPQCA
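MLSMR compounds (23 nl, pin-transferred) preincubated 10 min at room temperature with a 500nM (2x) first reagent, then RGS4 at 900nM (2x) plus Transcreener GDP mix added; fluorescence polarization (620/688 nm) read before and after 90 min at 30 °C.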
DRD3 antagonist – qHTS of D3 Dopamine Receptor Antagonist: qHTS; D(3) dopamine receptor (Homo sapiens), P35462; D3R cells, DiscoveRx beta-arrestin luminescence, antagonist mode; active compounds read low; max response, negative = inhibition, %; 360,000 tested, 2.5% active; in the data active means max response below about -50%; inconclusive means no clear call, values can overlap the other calls; further: on the % scale 0 is the no-effect control and ±100 the full control effect
Target sequence (P35462 whole entry, looked up): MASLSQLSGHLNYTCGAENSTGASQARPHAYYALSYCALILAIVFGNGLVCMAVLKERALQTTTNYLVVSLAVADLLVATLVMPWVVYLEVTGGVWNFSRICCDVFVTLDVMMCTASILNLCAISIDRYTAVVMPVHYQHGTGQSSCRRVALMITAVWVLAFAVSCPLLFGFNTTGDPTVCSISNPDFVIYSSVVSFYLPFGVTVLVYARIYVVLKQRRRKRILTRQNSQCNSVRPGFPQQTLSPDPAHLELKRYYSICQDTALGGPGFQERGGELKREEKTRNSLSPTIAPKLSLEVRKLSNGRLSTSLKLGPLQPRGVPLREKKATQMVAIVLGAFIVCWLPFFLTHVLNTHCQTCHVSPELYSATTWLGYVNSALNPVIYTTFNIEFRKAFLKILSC
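Cells plated overnight at 1500 cells/well, then exposed to library compounds with dopamine controls for 90 minutes at 37 degrees C. DiscoveRx reagent added for 30–60 minutes at room temperature; luminescence read, quantitative HTS format.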
uPA surface inh – qHTS for Inhibitors of Cell Surface uPA Generation; cell surface uPA generation assay, qHTS; Potency, µM (top dose mostly 38.3 µM), for inactives: at the top dose activity change, negative = inhibition, actives largely listed as inhibitors; 330,000 tested, 0.31% active; active means well fitted inhibition curve with a large enough effect; inconclusive means small, poorly fitted or top-dose-only effect; inactive means no such curve, though single readings can be large or run the other way; tested in mouse RAW 264.7 cells; further: potency means the concentration at half of the fitted maximal effect; on the % scale 0 is the no-effect control and ±100 the full control effect; nearly all actives have a fitted effect of over 55% in size
DRD3 agonist – qHTS of D3 Dopamine Receptor Agonist: qHTS; D(3) dopamine receptor (Homo sapiens), P35462; D3R DiscoveRx beta-arrestin cells, luminescence, 90 min; max activation, %; 410,000 tested, 0.58% active; AID 652048, 2013; in the data active means max activation above about 30%; further: 0% is about no effect
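Agonist-mode cell screen: cells plated at 1500/well and incubated overnight at 37 °C, then exposed to library compounds for 90 min at 37 °C. Detection reagent was added for 30–60 min at room temperature, and luminescence was read.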
* = called active by the depositor; ? = inconclusive; nt = not tested or not shown; ! = not active in a repeat; [ ] = dose if it differs, or a comment.

SMILES | RGS4 inh | DRD3 antagonist | uPA surface inh | DRD3 agonist
CC(=O)c1cccc(NC(=O)C2CC(=O)N(CCc3ccccc3)C2)c1 (configuration not stated) | 3.8% | -0.8 | 1.9% | -5.3
COc1cc2c(cc1NC(=O)c1cc(-c3ccncc3)nc3ccccc13)oc1ccccc12 | -33.7% | 7.2 | 1.0% | 7.5
OCCC1CN(Cc2cccc(C(F)(F)F)c2)CCN1Cc1ccccc1 (configuration not stated) | -4.8% | -71.9* | 1.5% | -13.3
CCN(CC)CCCOc1ccc(C)cc1Br | 6.5% | -74.6* | 1.4% | 1.4
Oc1ccc(C[C@H]2CN([C@@H](Cc3ccccc3)CN3CCC[C@@H]3CN3C(=S)NC[C@@H]3Cc3ccccc3)C(=S)N2CC2CCCCC2)cc1 | nt | 13.2 | nt | 4.9
O=C1CC(c2ccccc2)CC(=O)C1Sc1ccc(Cl)cc1 (configuration not stated) | -34.0% | -53.4* | 11.9% | -13.8
CCN(CC)S(=O)(=O)c1ccc2c(c1)C(=NO)c1cc(S(=O)(=O)N(CC)CC)ccc1-2 | -15.1% | -79.7* | -13.1% | -11.5
CCCc1nnc(SCC(=O)N2CCCC(C)C2)n1CCOC (configuration not stated) | 25.4% | -57.9* | 2.7% | -6.6
CCOC(=O)C1=C(C)NC(=O)CC1c1cc(OC)c(OC)cc1Br (configuration not stated) | -10.4% | 16.7 | -1.2% | 4.4
O=C(Nc1cccnc1)c1cc(-c2cccs2)on1 | 2.1% | -60.6* | 15.1% | -22.7
CCN(CC)S(=O)(=O)c1cccc(NC(=O)COc2ncnc3sccc23)c1 | 21.4% | -63.1* | 1.8% | -2.2
CC(CCc1ccccc1)NC(=O)Cn1c(=O)nc(-c2ccccc2)c2ccccc21 (configuration not stated) | 27.3% | nt | nt | 2.7
Nc1ncnc2c1ncn2[C@@H]1O[C@H](CCC(=O)NCc2ccccc2)[C@@H](O)[C@H]1O | nt | -93.2* | nt | -10.0
CCCn1c(SCC(=O)c2cc(C)n(-c3cc(C)on3)c2C)n[nH]c1=O | -35.5% | 11.1 | -2.0% | 30.7*
COC(=O)c1cccc(OCCCN2CCC(C(O)(c3ccccc3)c3ccccc3)CC2)c1 | nt | -92.5* | nt | -14.3
COc1ccc(/C=C(/C(=O)c2cccs2)N2C=CC=CC2=C(C#N)C#N)cc1 | ? | -81.0* | ? | -9.7
O=C(COc1ccc(Cl)cc1)N/N=C/CCc1ccccc1 | 1.4% | -60.0* | -3.1% | -4.0
COc1ccc(S(=O)(=O)Nc2ccc3c(c2)n(C)c(=O)n3C)cc1C | 10.9% | 2.4 | -10.2% | -1.9
O=C1[C@@H]2Cc3c([nH]c4ccccc34)C(c3cccc([N+](=O)[O-])c3)N2C(=O)CN1CCCO (some centres not stated) | 0.1% | -58.5* | -11.5% | -8.6
Oc1c(Cl)cc(Cl)c2cccnc12 | -24.3% | -61.4* | ? | -7.9
Cc1c2cc(O)c(=O)cc-2oc2cc(O)c(O)cc12 | ? | -10.9 | nt | 3.7
COC(=O)C1=C(C)OC(N)=C(C#N)C1c1ccccc1 (configuration not stated) | -17.7%[56.9 µM] | 17.4 | -1.4% | 0.6
c1ccc(-c2nc3ccccc3[nH]2)nc1 | 4.9% | -14.6 | 1.6% | -7.0
COCCCNC(=S)Nc1cc(C)c(C)cc1C | 16.6% | 3.3 | 4.3% | 3.5
CCOCCCn1c(SCC(=O)NCCCOC)nc2c(sc3ccccc32)c1=O | -35.8% | nt | nt | -10.5
SMILES | RGS4 inh | DRD3 antagonist | uPA surface inh | DRD3 agonist
CC(O)CNCCOc1ccccc1-c1ccccc1 (configuration not stated) | 19.0% | -80.0* | 13.4% | -37.2
COc1ccc2c(CN3CCN(Cc4ccccc4)CC3)cc(=O)oc2c1 | nt | -68.1* | nt | -20.0
CC(C)CCN1CCN(Cc2cccc(-n3cccn3)c2)CC1CCO (configuration not stated) | -0.5% | -24.8 | 2.9% | -14.0
Cc1nnc(N2C(=O)c3oc4ccccc4c(=O)c3C2c2ccc(Cl)cc2)s1 (configuration not stated) | 1.6% | nt | nt | 3.7
CC(C)CCOC(=O)C[N+](C)(C)CCOC1CC2CCC1(C)C2(C)C (configuration not stated) | 17.8% | -1.3 | 10µM* | -8.3
COc1ccc(CN2CCN(CCCc3ccccc3)C(CCO)C2)cc1OC (configuration not stated) | 12.1% | -1.9 | 0.1% | -11.6
CCc1ccc(CN(C(=O)c2ccc(OC)cc2)C2CCS(=O)(=O)C2)cc1 (configuration not stated) | -0.3% | nt | nt | -4.3
Nc1nc(Cl)nc2c1ncn2[C@H]1C[C@H](O)[C@@H](CO)O1 | 10.1% | -80.3* | 0.316µM* | 14.0
CCOC(=O)c1c(C)[nH]c(C)c1C(=O)COC(=O)/C=C/c1ccc(OC)cc1 | 8.0% | 13.5 | 2.51µM* | 0.4
O=C(NC1CCN(CCc2c[nH]c3ccccc23)CC1)c1ccccc1 | 8.9% | -102.5* | -3.2% | -20.4
COc1ccc(Cl)cc1NC(=O)CN1C(=O)C(C)(C)c2cc(S(=O)(=O)N3CCCCC3)ccc21 | 14.3% | nt | nt | 6.2
O=C(NC1CCN(Cc2cccc([N+](=O)[O-])c2)CC1)c1ccccc1 | 8.0% | -11.3 | -0.8% | -16.7
NC(=O)c1ncn([C@@H]2O[C@H](CNCc3ccc(-c4cc(C(F)(F)F)ccc4Cl)o3)[C@@H](O)[C@H]2O)n1 | 5.4% | -51.9* | 6.4% | -70.5
CC(=O)Nc1ccc(NC(=O)CSc2cn(CC(=O)N(C(C)C)C(C)C)c3ccccc23)cc1 | -11.7% | nt | nt | -0.4
CCn1c(C)nc2cc(S(=O)(=O)N3CCCCC3)ccc21 | 9.8% | 0.8 | -6.3% | -5.0
Cc1cccc(NC(=O)CSc2nc3c(sc4ccccc43)c(=O)n2CCCC(=O)NC2CCCC2)c1 | -8.1% | nt | nt | -3.9
Nc1cc(CN2C(=O)c3ccccc3C2=O)cc(Cl)c1O | -25.2% | 10.3 | -19.3% | 31.4*
Cc1ccc(N(CC(O)CN2CCCCC2)S(=O)(=O)c2ccccc2)cc1 (configuration not stated) | -43.2%[56.9 µM] | -77.1* | -8.2% | -19.1
CCCCOc1ccc(C2C(=O)N(C3CCCCC3)CC(=O)N2C2CCCCC2)cc1 (configuration not stated) | 13.9% | nt | nt | 14.0
CCOC(=O)c1[nH]ncc1CN1CCCC(C(=O)c2ccc(OC)c(OC)c2)C1 (configuration not stated) | -17.8% | -4.4 | -1.9% | 0.4
COc1ccccc1N1CCN(CCN2C(=O)C3CCCCN3C2=O)CC1 (configuration not stated) | -39.6% | -79.1* | 3.1% | -20.7
CCCCCCCCCC(=O)OCC(CO)OC(=O)CCCCCCCCC (configuration not stated) | 26.7µM* | nt | nt | nt
COc1ccc(CN2CCN(c3ncnc4scc(-c5ccc(F)cc5)c34)CC2)cc1 | -34.4% | ? | -10.8% | -30.8
O=C(NCCCN1CCN(CCCNC(=O)c2ccccc2F)CC1)c1ccccc1F | -49.5% | -51.3* | -1.5% | -1.7
CCN(CC)CCCC(C)Nc1cc(/C=C/c2ccccc2Cl)nc2cc(Cl)ccc12 (configuration not stated) | nt | nt | nt | -18.2
Cn1nnnc1Sc1ncnc2scc(-c3ccc(Cl)cc3)c12 | -25.0% | nt | ? | nt
CC[C@@H](C)[C@@H]1CN([C@@H](C)CN2CCC[C@H]2CN2C(N)=NC[C@@H]2Cc2ccccc2)C(=N)N1CCCC1CCCC1 | 15.1% | -1.0 | 9.3% | -35.5
Cc1ccc2nc3c(cc(C#N)c(=O)n3-c3nnc(SCc4ccccc4)s3)c(=O)n2c1 | -8.8% | nt | nt | -1.2
CCCC(=O)NCC(c1ccc2c(c1)OCO2)N1CCOCC1 (configuration not stated) | -27.2% | nt | nt | -13.7
COc1ccc(-c2nc(CSCC(=O)NCCc3ccc(OC)c(OC)c3)c(C)o2)cc1 | -29.9% | nt | nt | -8.0
